Our source for the Potency values is PubChem BioAssay (NCATS).

The structures appear in SMILES notation. Records with an inconclusive call do not appear. Where a call stands in place of a potency, no number is given. Calls of active or inactive are those of the source. Calls come from the whole dose curve; as a rule, active = well fitted inhibition curve with a large enough effect; inconclusive = small, poorly fitted or top-dose-only effect; inactive = flat fitted curve, though single readings scatter.

This experiment deals with Calcium and integrin-binding protein 1 (Homo sapiens) (UniProt Q99828). The experiment is described as follows: Primary qHTS for Identification of Calcium Integrin Binding Protein 1 (CIB1) Competitor (AID 1508620).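 Note: GST tagged CIB1 binding a fluorescein labelled alphaIIb integrin peptide tracer; top concentration of the series differs between compounds.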 The essentials: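 CIB1-GST (1 uM final) and compound incubated 15 min at room temperature before adding FITC-alphaIIb peptide tracer (100 nM final). Competition for binding read by fluorescence polarization (ex 480, em 540) after another 15 min at room temperature.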
Chain of Calcium and integrin-binding protein 1 (Homo sapiens) (Q99828 whole entry, looked up): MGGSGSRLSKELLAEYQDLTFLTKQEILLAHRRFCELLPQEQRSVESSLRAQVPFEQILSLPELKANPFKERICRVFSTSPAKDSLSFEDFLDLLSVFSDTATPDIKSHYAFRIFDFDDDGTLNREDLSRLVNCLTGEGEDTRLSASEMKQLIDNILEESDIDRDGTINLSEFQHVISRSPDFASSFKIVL
For orientation: Quantitative high-throughput screening tests each substance at several concentrations.

Regarding `O=C(CCCCc1ccc2ccccc2c1)C(F)(F)F`, the Potency result is “inactive”. Consider `COc1ccc(/C=C/C(=O)O[C@H]2[C@@H]3C=CO[C@@H](O[C@@H]4O[C@H](CO)[C@@H](O)[C@H](O)[C@H]4O)[C@@H]3[C@@]3(CO)O[C@@H]23)cc1O`, for which the Potency entry was “inactive”.

Take `CC(/C=C/C1(O)C2(C)COC1(C)CC(=O)C2)O[C@@H]1O[C@H](CO)[C@@H](O)[C@H](O)[C@H]1O` (some centres undefined): the Potency entry was “inactive”. As for `CC(=O)c1c(C)cc(O[C@@H]2O[C@H](CO)[C@@H](O)[C@H](O)[C@H]2O)cc1O`, the entry is “inactive”; as for `CC1=C2C=C(CO)C(CO)CCC2(C)CCC1=O` (centres undefined), “inactive”. As for `CC1(C)CCCC2(C)C1C(O)C=C(CO)C2(O)C(=O)O` (centres undefined), the entry is “inactive”; as for `OC1COC(OCC2OC(OCCc3ccccc3)C(O)C(O)C2O)C(O)C1O` (centres undefined), “inactive”.

`COc1cc(/C=C/c2cc(O)cc(O[C@@H]3O[C@H](CO)[C@@H](O)[C@H](O)[C@H]3O)c2)ccc1O`: the Potency entry was “inactive”. To `COC(=O)c1ccc(O[C@@H]2O[C@H](CO)[C@@H](O)[C@H](O)[C@H]2O)c(OC)c1` belongs “inactive”; to `O=C1N(CC2CCCCN2)CCN1c1ccccc1` (centres undefined), “inactive”. As for `COC1=CC(=O)O[C@@H](/C=C/c2ccccc2)[C@@H]1O`, the entry is “inactive”; as for `CC1(C)CC2C(O)C3=C(CC(C)(O)C2C1)C(=O)OC3O` (centres undefined), “inactive”; as for `COc1ccc(C2=CC(=O)OC2Cc2ccc(O)cc2)c(O)c1` (centres undefined), “inactive”. As for `CC12CCC3c4ccc(O)cc4CCC3C1CCC2OC1OC(C(=O)O)C(O)C(O)C1O` (centres undefined), the entry is “inactive”; as for `CNC(=O)COC(=O)NCCC1CCN(c2cccc(C)n2)CC1`, “inactive”. For `C/C(=C/CCC(CO)C1CCC2(C)C3CCC4C(C)(C)C(OC5OC(CO)C(O)C(O)C5O)CC(O)C45CC35CCC12C)COC1OC(CO)C(O)C(O)C1O` (centres undefined), the Potency result was “inactive”. For `CC1CCC2(C)C(CC(O)C(O)C23CO3)C1(C)CCC1=CC(=O)OC1O` (centres undefined), the Potency result is “inactive”.

Consider `COc1cc(COC2OC(CO)C(O)C(O)C2O)cc(OC)c1O` (centres undefined), for which the Potency result was “inactive”. To `COC(=O)c1cc(CN2CCN(C(=N)N)CC2)cc(C(=O)N2CCN(C(=O)c3ccc(C(=N)N)cc3)CC2)c1` belongs “inactive”; to `NC(Cc1c[nH]c2ccccc12)C(=O)NC(CCC(=O)O)C(=O)O` (centres undefined), “inactive”; to `COC(=O)C1=CO[C@@H](O[C@@H]2O[C@H](CO)[C@@H](O)[C@H](O)[C@H]2O)[C@@H]2[C@@H](C(=O)OC)[C@@H](O)C(O)[C@H]12` (some centres undefined), “inactive”.

As for `COc1cccc(-c2ccc([C@@H](Oc3cc(-c4ccc(C[C@H](N)C(=O)O)cc4)nc(N)n3)C(F)(F)F)cc2)c1`, the Potency entry is “inactive”. To `CCC[C@@H]1C[C@@H](C(=O)N[C@@H]([C@H]2O[C@H](SC)[C@H](O)[C@@H](O)[C@@H]2O)[C@@H](C)O)N(C)C1` belongs “inactive”.

On to `OC[C@H]1O[C@@H](n2cnc3c(NCc4ccc(O)cc4)ncnc32)[C@H](O)[C@@H]1O`, for which the Potency entry is “inactive”.

As to `C=C[C@@]1(C)CC(=O)C2[C@](C)(O1)[C@@H](OC(C)=O)[C@@H](O)[C@H]1C(C)(C)CCC[C@]21C` (some centres undefined), the Potency entry was “inactive”. To `CC1CC(=O)C2=C(O1)OC1(C)CCC3C(C)(C)C=CC(=O)C3(C)C1C2` (centres undefined) belongs “inactive”; to `CC(=O)N1CCN(NC(=O)c2ccc(F)cc2)CC1`, “inactive”; to `NC(=O)[C@H]1CCCCc2c1[nH]c1ccc(Cl)cc21`, “inactive”. To `CC1(C)CC[C@]2(C(=O)O[C@@H]3O[C@H](CO)[C@@H](O)[C@H](O)[C@H]3O)CC[C@]3(C)C(=CCC4[C@@]5(C)C[C@@H](O)[C@H](O)[C@@](C)(CO)C5CC[C@]43C)C2C1` (some centres undefined) belongs “inactive”.
